This passage reports growth inhibition results from PubChem BioAssay (NCI).

Each structure is given as a SMILES string. About 79,000 compounds went through this panel and 15% of them were active in at least one assay; those are over-represented in the sample as a whole. A number with no mark means an inactive call. Active and inactive are the calls of the source. No stated cut-off is given here; in the data, active means growth inhibition above about 70%; inactive means the rest.

The nature of test [1]: NCI Yeast Anticancer Drug Screen. Data for the rad50 strain (AID 155).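 Further: 0% = growth of vehicle-only cultures of the same strain.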 Particulars: S. cerevisiae rad50 strain growth inhibition; at 50.0 µM; stronger effect = higher value. The method in brief:
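Cells are treated with compound, grown, and their growth is then scored against vehicle-only cultures of the same repair-deficient yeast strain.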

A short description of test [2]: NCI Yeast Anticancer Drug Screen. Data for the mec2-1 strain (AID 157). Particulars: S. cerevisiae mec2-1 strain, at 50.0 µM, stronger effect = higher value. The method in brief:
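Strain: mec2-1 (DNA repair/cell cycle alteration). Compound exposure, then growth measured; inhibition expressed relative to vehicle.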

A short description of test [3]: NCI Yeast Anticancer Drug Screen. Data for the sgs1 mgt1 strain (AID 161).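 Further: 0% = growth of cultures given vehicle only.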 The following applies: S. cerevisiae sgs1 mgt1 strain, at 50.0 µM, stronger effect = higher value. The method in brief:
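Test agents were incubated with a DNA-repair-mutant yeast strain. Growth was then read and compared against vehicle-treated controls.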

Test [4] can be described thus: NCI Yeast Anticancer Drug Screen. Data for the cln2 rad14 strain (AID 165).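 Further: 0% = growth equal to vehicle treated cultures.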 The following applies: S. cerevisiae cln2 rad14 strain, at 50.0 µM, stronger effect = higher value. The method in brief: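 Compounds are applied to the cln2 rad14 yeast strain, and growth is then compared with that of vehicle-treated cultures to give inhibition.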
Test [5] is described as follows: NCI Yeast Anticancer Drug Screen. Data for the bub3 strain (AID 167). The following applies: S. cerevisiae bub3 mutant strain, at 50.0 µM, stronger effect = higher value. In outline: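 Part of a panel of yeast mutants defective in DNA damage repair or cell cycle regulation. Each strain is grown with compound, and inhibition is calculated relative to solvent-treated cultures.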

Test [6] in a line: NCI Yeast Anticancer Drug Screen. Data for the mlh1 rad18 strain (AID 175). Particulars: S. cerevisiae mlh1 rad18 strain growth inhibition; at 50.0 µM; stronger effect = higher value. The method in brief:
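Read-out is yeast growth inhibition, calculated against vehicle-only controls. The compound was applied to a strain engineered with DNA damage repair alterations.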

As for `C=C(C)C(=O)OCC(O)C[N+](C)(C)C` (stereo unspecified), the growth inhibition in test [1] was 0.35%; in test [2] it was -15.8%; in test [3], 2.9%; in test [4], 11.2%; in test [5], 5.1%; in test [6], 4.3%.

With `O=C1CCC(=O)N1Cl`, the growth inhibition in test [1] was 1.05%; in test [2], -1%; in test [3], -3.6%; in test [4], -13.3%; in test [5], -5.75%; in test [6], -13.8%.

Regarding `CCOP(=O)(O)C(c1ccccc1)c1ccccc1`, the growth inhibition is -2.45% in test [1]; 7.5% in test [2]; 3.5% in test [3]; -10.7% in test [4]; 5.3% in test [5]; 6.85% in test [6].

Regarding `Cc1ccc(N=Nc2c(C)nn(-c3ccccc3)c2C)c(Br)c1`, the growth inhibition in test [1] was 26.6%; in test [2], 10.8%; in test [3], 47.5%; in test [4], 4.1%; in test [5], 18.9%; in test [6] it was 38.6%.

Turning to `N#CNS(=O)(=O)c1ccccc1`, the growth inhibition in test [1] is 8.3%; in test [2] it was -5.6%; in test [3], 22.6%; in test [4] it was 14%; in test [5] it was 12.2%; in test [6], 17.6%.

Consider `COC(=O)c1nc(=S)[nH]c(C(=O)OC)c1C(=O)c1ccccc1`, for which the growth inhibition was -25.9% in test [1]; -12.9% in test [2]; -27.4% in test [3]; 36% in test [4]; -25.4% in test [5]; -16.4% in test [6].

Turning to `Nc1nnc(CCC(=O)Nc2cccc(C(F)(F)F)c2)n1N`, the growth inhibition in test [1] was 4.85%; in test [2] it was 5.6%; in test [3], 7.3%; in test [4], -27.9%; in test [5] it was 9.65%; in test [6], 1.55%.

Consider `CCCCCCCCC(C)(C)O`, for which the growth inhibition in test [1] is -3.15%; in test [2], -3.55%; in test [3] it was -1.25%; in test [4] it was 3.05%; in test [5], 5.65%; in test [6], -4.45%.

On to `CCOC(=O)c1ccc(NCc2ccc3oc(=O)c(-c4ccccc4)nc3c2)cc1`, for which the growth inhibition in test [1] was -14.7%; in test [2], -16.6%; in test [3], -12.8%; in test [4], 22.2%; in test [5] it was -17.7%; in test [6], -17.4%.

As for `O=C(Nc1cccc(Cl)c1)ON1C(=O)C2C(C1=O)C1(Cl)C(Cl)C(Cl)C2(Cl)C1(Cl)Cl` (stereo unspecified), the growth inhibition in test [1] is 0.4%; in test [2] it was 19.4%; in test [3], -15.8%; in test [4] it was -1.35%; in test [5], -24%; in test [6], -16.1%.

For the compound `CCCCCCCCN1COC2CCc3ccccc3C21` (stereo unspecified), the growth inhibition in test [1] was 93.5% (active); in test [2], 93.8% (active); in test [3], 93.8% (active); in test [4] it was 87.6% (active); in test [5] it was 94% (active); in test [6], 92.3% (active).

On to `Cc1nn(C)c(C#N)c1[N+](=O)[O-]`, for which the growth inhibition is -7.05% in test [1]; -30.3% in test [2]; -36.3% in test [3]; 4.4% in test [4]; -16.2% in test [5]; 0.8% in test [6].

Take `C[N+](C)(C)CC(=O)N/N=C(\C(=O)NC1=C(Cl)C(=O)c2ccccc2C1=O)C(C#N)c1csc(-c2ccc([N+](=O)[O-])cc2)n1` (stereo unspecified): the growth inhibition was 14.8% in test [1]; 26.6% in test [2]; -5.8% in test [3]; 17.6% in test [4]; 33.5% in test [5]; 19.9% in test [6].

Take `Cc1nc(-c2ccccc2)nc2c1nc(Cc1ccc(Cl)cc1)n2Nc1ccccc1`: the growth inhibition in test [1] is 1.7%; in test [2], -0.3%; in test [3] it was 1.6%; in test [4], -5.75%; in test [5] it was -1.45%; in test [6], 40.5%.

`CCCCCC(=O)C(CCCC)C(=O)OCC` (stereo unspecified): the growth inhibition is -6.15% in test [1]; -0.1% in test [2]; -25.2% in test [3]; 2.6% in test [4]; -12% in test [5]; -33.5% in test [6].

For `C=C(CC)C(=O)c1ccc(OCC(=O)O)c(Cl)c1Cl`, the growth inhibition in test [1] is 14.7%; in test [2], -15.9%; in test [3], 16.6%; in test [4], 16.1%; in test [5], 19.8%; in test [6], -8.35%.

Turning to `COc1cc2c(c3c1c(=O)c1ccccc1n3C)C=CC1(CCCCC1)O2`, the growth inhibition was -12.4% in test [1]; -19.6% in test [2]; 91% (active) in test [3]; 86.5% (active) in test [4]; 87.5% (active) in test [5]; -7.4% in test [6].

Turning to `c1ccc(CC[n+]2ccncc2)cc1`, the growth inhibition in test [1] is -8.75%; in test [2] it was 6.8%; in test [3], -8.4%; in test [4] it was -10.2%; in test [5] it was 7.15%; in test [6], -17.3%.

On to `NC(=O)C(Cc1ccccc1)c1ccccc1` (stereo unspecified), for which the growth inhibition was -12.2% in test [1]; -15.2% in test [2]; -7.55% in test [3]; -23% in test [4]; -16.6% in test [5]; 18.4% in test [6].

As for `OC(CNc1ccc(Cl)nn1)c1ccccc1` (stereo unspecified), the growth inhibition in test [1] is -3.35%; in test [2], -10.3%; in test [3] it was 21%; in test [4], 13.4%; in test [5], 9.7%; in test [6], -15.2%.

Turning to `[CH3][Sn]([CH3])([N](c1ccccn1)c1ccccn1)[N](c1ccccn1)c1ccccn1`, the growth inhibition is -8.85% in test [1]; 2.7% in test [2]; 17% in test [3]; -17.3% in test [4]; -1.65% in test [5]; -21.4% in test [6].
